Screens deposited in PubChem by National Center for Advancing Translational Sciences (NCATS).
TDP1 cell noCPT = qHTS for Inhibitors of human tyrosyl-DNA phosphodiesterase 1 (TDP1): qHTS in cells in absence of CPT; AID 686978, 2013; Potency, µM (highest dose often 46.2 µM), without a hit: at the top dose activity change, negative = growth inhibition, most hits filed as inhibitors; DT40 Tdp1-/- hTDP1 cells, no CPT, ATP luminescence, 48 h; 420,000 tested, 15% active; note: potency is the fitted concentration of half-maximal effect; nearly all actives have a fitted effect of over 55% in size
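Growth of hTDP1-complemented DT40 Tdp1-knockout cells is measured by ATP luminescence after at least 48 hr compound exposure at 37 °C, with DMSO substituting for the 20 nM CPT used in the parallel screen.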
RORgamma inh = qHTS for inhibitors of ROR gamma transcriptional activity; Nuclear receptor ROR-gamma (Mus musculus), P51450; Drosophila S2 Gal4-RORgamma UAS-luciferase reporter, 20 h; Potency, µM (highest dose often 53.6 µM), for the others: top-dose activity change, negative = inhibition, hits mostly inhibitors; 310,000 tested, 5.4% active; AID 2551, 2010; note: potency is the fitted concentration of half-maximal effect; nearly all actives have a fitted effect of over 60% in size
Target sequence (P51450 whole entry, looked up, the tested form may be a part): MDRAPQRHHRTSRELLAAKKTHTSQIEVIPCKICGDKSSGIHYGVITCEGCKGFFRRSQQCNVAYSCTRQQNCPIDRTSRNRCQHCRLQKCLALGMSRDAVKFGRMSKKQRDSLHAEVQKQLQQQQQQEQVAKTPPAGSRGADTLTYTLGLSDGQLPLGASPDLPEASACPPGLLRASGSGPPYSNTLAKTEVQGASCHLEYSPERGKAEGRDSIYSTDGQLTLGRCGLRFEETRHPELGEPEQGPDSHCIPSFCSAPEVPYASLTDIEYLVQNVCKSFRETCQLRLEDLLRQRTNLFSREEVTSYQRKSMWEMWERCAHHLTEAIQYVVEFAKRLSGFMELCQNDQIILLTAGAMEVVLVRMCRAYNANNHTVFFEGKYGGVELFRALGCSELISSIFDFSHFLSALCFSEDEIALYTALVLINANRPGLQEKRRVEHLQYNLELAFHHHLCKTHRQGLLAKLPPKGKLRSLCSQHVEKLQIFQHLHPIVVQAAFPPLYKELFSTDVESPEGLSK
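Schneider cells (Drosophila), stable Gal4 DBD–ROR gamma + UAS-luc; 1 hr cmpd preincubation; Cu2+ induction 700 uM final; 20 hr ambient; luminescence.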
LDHA block = qHTS assay for inhibitors of human lactate dehydrogenase. L-lactate dehydrogenase A chain (Homo sapiens), P00338. purified LDHA, NADH/diaphorase-resazurin fluorescence; hits give low values. activity change, % (values are at about 110 or 230 µM). 480,000 tested, 0.15% active; in the data active = activity change below about -30%; inconclusive = mostly about -25% to -30%;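 note: plate controls were DMSO wells for no effect and wells without enzyme for full effect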
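LDH5 2 nM; NADH 0.06 mM, pyruvate 0.2 mM; 200 mM Tris pH 7.4, EDTA, Tween-20; 5 min RT. Detection: diaphorase 0.133 mg/mL + resazurin 37 µM, fluorescence ex540/em590 at 0 and 20 min; normalized to enzyme-free and DMSO wells.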
Gal4-VP16 FLuc = VP16 counterscreen qHTS for inhibitors of ROR gamma transcriptional activity | Drosophila S2 Gal4-VP16 UAS-luciferase, luminescence, 20 h | Potency, µM (titrated, usually from 53.6 µM), for the others: at the highest dose activity, negative = inhibition, most hits filed as inhibitors | 310,000 tested, 3.5% active | AID 2546, 2010;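 note: Gal4-VP16 expression switched on by copper sulfate through the metallothionein promoter; potency is the fitted concentration of half-maximal effect; nearly all actives have a fitted effect of over 50% in size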
IL-1B inflam inh = qHTS for Inhibitors of Inflammasome Signaling: IL-1-beta AlphaLISA Primary Screen. THP-1 LPS/ATP IL-1B secretion, AlphaLISA, 16 h; hits give low values. activity change, % at 57.5 µM. 360,000 tested, 4.7% active. AID 743279, 2014; in the data active = activity change below about -50%; inconclusive = mostly about -30% to -49%
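Secreted IL-1B measured by AlphaLISA bead assay after 16 h compound exposure of THP-1 cells; compounds (final up to 57.5 uM) added 1 h before LPS (250 ng/mL) and ATP (1.25 mM) stimulation; lower signal means less secretion.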
DT40 TDP1 CPT = qHTS for Inhibitors of human tyrosyl-DNA phosphodiesterase 1 (TDP1): qHTS in cells in presence of CPT; AID 686979, 2013; chicken DT40 Tdp1-/-;hTDP1 cells + 20 nM CPT, ATP luminescence, 48 h; Potency, µM (highest dose often 46.2 µM), for the others: at the top dose activity change, negative = growth inhibition, hits mostly inhibitors; 420,000 tested, 12% active; note: potency is the fitted concentration of half-maximal effect; nearly all actives have a fitted effect of over 55% in size
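Chicken DT40 Tdp1-/- cells complemented with human TDP1, 400 cells/well, exposed to compounds plus 20 nM camptothecin for at least 48 h at 37 C; viability read as ATP content by CellTiter-Glo luminescence.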
Active calls of the source: *; [ ] = remark or other dose. Shown are actives, neighbours in structure and some others; about 18% of the full set was active somewhere. Unless noted, calls come from the whole dose curve; as a rule, active = well fitted curve in the direction sought with a large enough effect; inconclusive = small, poorly fitted or top-dose-only effect, or another doubt; inactive = no such curve, though single readings can be large; an effect the other way counts as inactive or inconclusive. Unless noted, % is set by controls: 0 for no effect and ±100 for the full control effect.

COc1ccc(C(C)=O)cc1CN1C(=O)C(C)ON=C1c1ncccc1C (stereo unspecified) was read as TDP1 cell noCPT 10.1%, LDHA block -2.5, IL-1B inflam inh -23.5 and DT40 TDP1 CPT -11.2%.
CCOC(=O)N1CCN(S(=O)(=O)c2ccc(C(=O)N(CCCN(C)C)c3nc4ccc(CC)cc4s3)cc2)CC1 was read as TDP1 cell noCPT inconclusive, RORgamma inh -10.8%, LDHA block -1.1, Gal4-VP16 FLuc -17.9%, IL-1B inflam inh -61.8* and DT40 TDP1 CPT inconclusive.
For Cc1nc2ccc(S(=O)(=O)Nc3cccc(-c4nc5cccnc5s4)c3C)cc2s1 the results were TDP1 cell noCPT 25.9µM*, RORgamma inh -21.9%, LDHA block -11.2, Gal4-VP16 FLuc inconclusive, IL-1B inflam inh 40.7 and DT40 TDP1 CPT inconclusive.
`COCCNc1nc(-c2ccccc2OC)nc2ccccc12` gave TDP1 cell noCPT inconclusive, RORgamma inh 3.6%, Gal4-VP16 FLuc -25.4% and DT40 TDP1 CPT inconclusive.
`COc1cc(-c2nnc(NC(=O)CCS(=O)(=O)c3ccc(F)cc3)o2)cc(OC)c1OC` gave TDP1 cell noCPT 18.4µM*, LDHA block -1.2, IL-1B inflam inh 5.6 and DT40 TDP1 CPT inconclusive.
CCOc1ccc(NC(=O)C(=O)N/N=C\c2ccc(CNS(=O)(=O)c3ccccc3)o2)cc1 was read as TDP1 cell noCPT 20.6µM*, RORgamma inh 1.0%[10 µM], LDHA block -9.2, Gal4-VP16 FLuc -24.3%, IL-1B inflam inh 79.7 and DT40 TDP1 CPT inconclusive.
COCc1nn2c(c1-c1ccccc1)NC(=O)CC2C(=O)Nc1ccc(NC(C)=O)cc1 (stereo unspecified) was read as LDHA block 0.3.
CCN(C(=O)Cn1c(Cl)nc2c1c(=O)n(C)c(=O)n2C)C1CCCCC1 was read as TDP1 cell noCPT 20.6µM*, LDHA block -3.2, IL-1B inflam inh 11.1 and DT40 TDP1 CPT 20.6µM*.
CCCNc1nc2ccccc2nc1C(=O)Nc1cc(C)ccc1OC was read as LDHA block 5.6.
For CN(CC(=O)NC(N)=O)Cc1ccc(C(F)(F)F)cc1 the results were LDHA block 7.2.
For CCOC(=O)C(C)/C(C)=N\Nc1ccc([N+](=O)[O-])cc1[N+](=O)[O-] (stereo unspecified) the results were TDP1 cell noCPT inconclusive, RORgamma inh inconclusive, LDHA block -6.2, Gal4-VP16 FLuc -23.8%, IL-1B inflam inh 19.8 and DT40 TDP1 CPT inconclusive.
For Cc1cc(C(=O)c2ccc(C(C)(C)C)cc2)c(NC(=O)CCl)s1 the results were TDP1 cell noCPT 4.61µM*, RORgamma inh 11.2µM*, LDHA block 9.4, Gal4-VP16 FLuc inconclusive, IL-1B inflam inh -50.7* and DT40 TDP1 CPT 5.8µM*.
Cc1c(C(=O)Nc2nc3ccccc3[nH]2)oc2ccc(Br)cc12 was read as TDP1 cell noCPT inconclusive, RORgamma inh 5.62µM*, LDHA block -2.5, Gal4-VP16 FLuc 4.47µM*, IL-1B inflam inh -6.0 and DT40 TDP1 CPT inconclusive.
Screening OCCCNC(=S)Nc1ccc2nc(-c3ccccn3)c(-c3ccccn3)nc2c1 returned TDP1 cell noCPT -2.0%, RORgamma inh 40.1%, LDHA block 21.2, Gal4-VP16 FLuc 0.7%, IL-1B inflam inh 15.4 and DT40 TDP1 CPT 1.0%.
Cc1c(C(=O)NCc2ccc(F)cc2)sc(=O)n1Cc1ccc(Cl)c(Cl)c1 was read as TDP1 cell noCPT inconclusive, LDHA block -2.1, IL-1B inflam inh -86.2* and DT40 TDP1 CPT inconclusive.
For Cc1c(C(=O)c2ccccc2)oc2ccc(NC(=O)c3ccncc3)cc12 the results were LDHA block 1.3.
`CC(=O)Nc1ccc(NC(=O)CSc2ncc(C(=O)Nc3ccc(F)cc3)c(=O)n2C)cc1` gave TDP1 cell noCPT 20.6µM*, LDHA block -8.5, IL-1B inflam inh -59.0* and DT40 TDP1 CPT 18.4µM*.
